# In PMC7862700, “An all-to-all approach to the identification of sequence-specific readers for epigenetic DNA modifications on cytosine”:
# Assays:
# Assay in all cases: DAPPL (digital affinity profiling via proximity ligation, sequencing); 10 mM Tris-HCl pH 7.5, 50 mM NaCl, 1 mM DTT, 4% glycerol, room temperature, 30 min; GST-TFs on glutathione beads, 16-mer random dsDNA library, 0.1% formaldehyde crosslink after washing; high values mean tight binding
# FLI1 = molecular target: T1, FLI1 (Homo sapiens, UniProt Q01543 1-452); conditions: protein: recombinant; tags: N-terminal GST; dsDNA, one strand shown
# T1 sequence: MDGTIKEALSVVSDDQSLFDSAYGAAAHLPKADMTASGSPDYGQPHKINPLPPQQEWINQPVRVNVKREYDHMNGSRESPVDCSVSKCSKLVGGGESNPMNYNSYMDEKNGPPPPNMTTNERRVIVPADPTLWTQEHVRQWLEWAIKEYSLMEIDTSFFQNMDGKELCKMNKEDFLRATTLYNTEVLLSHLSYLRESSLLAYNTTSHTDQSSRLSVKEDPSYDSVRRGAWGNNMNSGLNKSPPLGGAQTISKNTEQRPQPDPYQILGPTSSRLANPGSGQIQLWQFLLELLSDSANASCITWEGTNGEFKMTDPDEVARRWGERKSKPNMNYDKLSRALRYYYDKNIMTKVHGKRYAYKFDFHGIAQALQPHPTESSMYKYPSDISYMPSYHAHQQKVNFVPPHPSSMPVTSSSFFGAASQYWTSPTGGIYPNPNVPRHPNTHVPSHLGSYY
# Procedure, shortened: (§1)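 In yeast, human transcription factors were expressed with a GST fusion, then pulled down on glutathione beads and given DNA barcodes. Pooled with a tag-only sample, they were exposed to 200 nmole of a 16-mer random double-stranded DNA library (Tris/NaCl/DTT/glycerol buffer, room temperature, 30 min), washed, crosslinked with 0.1% formaldehyde, proximity-ligated using BsaI/T4 ligase for 1 h at 37 °C, PCR-amplified and read on an Illumina NextSeq500. Each hexamer's frequency of reads for a factor, divided by the matching frequency for the tag-only sample, gives the binding signal.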
# ELK1 = molecular target: T2, ELK1 (Homo sapiens, UniProt P19419 1-428); conditions: protein: recombinant; tags: N-terminal GST; dsDNA, one strand shown
# T2 sequence: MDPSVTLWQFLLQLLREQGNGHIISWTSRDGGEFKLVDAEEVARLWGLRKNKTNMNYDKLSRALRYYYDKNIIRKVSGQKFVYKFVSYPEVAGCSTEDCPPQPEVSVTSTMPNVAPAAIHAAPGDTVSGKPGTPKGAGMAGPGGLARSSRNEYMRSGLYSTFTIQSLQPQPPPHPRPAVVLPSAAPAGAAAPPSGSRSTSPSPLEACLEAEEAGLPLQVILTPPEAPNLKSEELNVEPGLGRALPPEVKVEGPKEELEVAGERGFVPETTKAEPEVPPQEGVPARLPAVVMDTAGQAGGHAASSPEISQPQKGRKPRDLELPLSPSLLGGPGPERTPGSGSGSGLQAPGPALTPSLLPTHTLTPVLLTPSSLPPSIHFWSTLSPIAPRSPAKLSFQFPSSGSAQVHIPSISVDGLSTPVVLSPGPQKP
# Procedure, shortened: as §1
# GABPA = molecular target: T3, GABPA (Homo sapiens, UniProt Q06546 1-454); conditions: protein: recombinant; tags: N-terminal GST; dsDNA, one strand shown
# T3 sequence: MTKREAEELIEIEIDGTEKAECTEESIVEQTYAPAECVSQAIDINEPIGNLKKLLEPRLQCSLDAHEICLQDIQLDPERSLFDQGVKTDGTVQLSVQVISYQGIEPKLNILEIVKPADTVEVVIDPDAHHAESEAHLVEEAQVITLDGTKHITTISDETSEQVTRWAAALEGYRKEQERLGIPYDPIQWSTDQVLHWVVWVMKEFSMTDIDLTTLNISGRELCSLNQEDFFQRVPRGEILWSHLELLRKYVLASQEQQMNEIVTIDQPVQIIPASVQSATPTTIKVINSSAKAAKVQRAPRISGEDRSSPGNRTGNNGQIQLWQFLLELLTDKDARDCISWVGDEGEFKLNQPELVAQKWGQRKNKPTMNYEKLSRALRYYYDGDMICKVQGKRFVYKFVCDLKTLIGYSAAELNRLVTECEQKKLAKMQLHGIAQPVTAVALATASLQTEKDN
# Procedure, shortened: as §1
# ERG = molecular target: T4, ERG (Homo sapiens, UniProt P11308 1-479); conditions: protein: recombinant; tags: N-terminal GST; dsDNA, one strand shown
# T4 sequence: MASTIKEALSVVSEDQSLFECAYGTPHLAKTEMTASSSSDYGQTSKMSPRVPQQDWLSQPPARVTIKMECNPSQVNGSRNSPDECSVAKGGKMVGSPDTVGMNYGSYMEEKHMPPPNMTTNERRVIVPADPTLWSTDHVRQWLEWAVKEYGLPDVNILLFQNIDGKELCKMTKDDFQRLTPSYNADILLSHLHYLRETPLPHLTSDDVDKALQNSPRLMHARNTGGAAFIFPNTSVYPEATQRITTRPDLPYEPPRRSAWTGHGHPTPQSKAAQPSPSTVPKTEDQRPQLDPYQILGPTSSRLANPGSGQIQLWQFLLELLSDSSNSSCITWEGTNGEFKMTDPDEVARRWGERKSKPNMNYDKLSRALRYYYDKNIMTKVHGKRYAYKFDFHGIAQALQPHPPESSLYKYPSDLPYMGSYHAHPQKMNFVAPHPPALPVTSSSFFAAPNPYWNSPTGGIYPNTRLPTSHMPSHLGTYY
# Procedure, shortened: as §1
# ELF1 = ELF1 (Homo sapiens, UniProt P32519 1-619); conditions: protein: recombinant; tags: N-terminal GST; dsDNA, one strand shown
# ELF1, sequence (P32519 whole entry): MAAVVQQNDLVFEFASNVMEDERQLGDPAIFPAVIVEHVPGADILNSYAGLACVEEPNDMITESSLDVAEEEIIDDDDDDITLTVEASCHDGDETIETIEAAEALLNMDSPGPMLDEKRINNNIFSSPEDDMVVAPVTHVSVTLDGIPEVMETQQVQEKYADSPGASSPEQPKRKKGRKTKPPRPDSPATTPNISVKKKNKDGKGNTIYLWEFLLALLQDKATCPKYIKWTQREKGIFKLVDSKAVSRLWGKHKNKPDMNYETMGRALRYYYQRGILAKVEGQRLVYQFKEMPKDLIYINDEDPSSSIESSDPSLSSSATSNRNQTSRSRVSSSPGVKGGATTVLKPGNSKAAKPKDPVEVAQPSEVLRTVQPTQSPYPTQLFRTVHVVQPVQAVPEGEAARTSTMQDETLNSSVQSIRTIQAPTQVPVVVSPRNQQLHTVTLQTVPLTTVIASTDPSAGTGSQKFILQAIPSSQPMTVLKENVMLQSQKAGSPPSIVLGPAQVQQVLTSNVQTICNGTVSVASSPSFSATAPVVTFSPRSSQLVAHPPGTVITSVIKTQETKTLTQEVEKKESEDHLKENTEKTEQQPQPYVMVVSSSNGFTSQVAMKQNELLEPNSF
# Procedure, shortened: as §1
# EHF = molecular target: T5, EHF (Homo sapiens, UniProt Q9NZC4 1-300); conditions: protein: recombinant; tags: N-terminal GST; dsDNA, one strand shown
# T5 sequence: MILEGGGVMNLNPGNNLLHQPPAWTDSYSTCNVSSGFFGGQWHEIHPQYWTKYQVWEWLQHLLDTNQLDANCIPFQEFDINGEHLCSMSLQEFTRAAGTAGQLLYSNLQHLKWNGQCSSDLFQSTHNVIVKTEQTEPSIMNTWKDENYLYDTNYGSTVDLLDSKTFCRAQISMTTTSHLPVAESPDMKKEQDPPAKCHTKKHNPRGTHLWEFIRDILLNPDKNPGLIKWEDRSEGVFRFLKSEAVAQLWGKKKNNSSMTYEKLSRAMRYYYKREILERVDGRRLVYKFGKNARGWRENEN
# Procedure, shortened: as §1
# ELK3 = molecular target: T6, ELK3 (Homo sapiens, UniProt P41970 1-407); conditions: protein: recombinant; tags: N-terminal GST; dsDNA, one strand shown
# T6 sequence: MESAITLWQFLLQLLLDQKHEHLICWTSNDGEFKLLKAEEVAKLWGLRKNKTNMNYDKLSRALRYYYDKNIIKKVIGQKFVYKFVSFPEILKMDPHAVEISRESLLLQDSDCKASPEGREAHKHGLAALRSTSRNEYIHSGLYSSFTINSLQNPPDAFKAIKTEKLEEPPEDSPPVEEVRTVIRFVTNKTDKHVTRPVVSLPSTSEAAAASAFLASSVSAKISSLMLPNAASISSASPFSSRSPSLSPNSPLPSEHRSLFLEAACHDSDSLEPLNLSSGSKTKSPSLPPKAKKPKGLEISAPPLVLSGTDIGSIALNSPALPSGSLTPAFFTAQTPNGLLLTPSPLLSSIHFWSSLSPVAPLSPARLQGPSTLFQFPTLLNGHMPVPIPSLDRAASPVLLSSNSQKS
# Procedure, shortened: as §1
# FEV = molecular target: T7, FEV (Homo sapiens, UniProt Q99581 1-238); conditions: protein: recombinant; tags: N-terminal GST; dsDNA, one strand shown
# T7 sequence: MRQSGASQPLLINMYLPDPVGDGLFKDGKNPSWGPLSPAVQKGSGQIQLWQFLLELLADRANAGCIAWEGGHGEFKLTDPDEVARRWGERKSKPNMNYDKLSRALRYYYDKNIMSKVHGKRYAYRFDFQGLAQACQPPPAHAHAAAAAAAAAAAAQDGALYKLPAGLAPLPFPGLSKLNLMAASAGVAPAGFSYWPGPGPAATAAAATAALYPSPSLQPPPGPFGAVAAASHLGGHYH
# Procedure, shortened: as §1
# ETV5 = ETV5 (Homo sapiens, UniProt P41161 1-510); conditions: protein: recombinant; tags: N-terminal GST; dsDNA, one strand shown
# ETV5, sequence (P41161 whole entry): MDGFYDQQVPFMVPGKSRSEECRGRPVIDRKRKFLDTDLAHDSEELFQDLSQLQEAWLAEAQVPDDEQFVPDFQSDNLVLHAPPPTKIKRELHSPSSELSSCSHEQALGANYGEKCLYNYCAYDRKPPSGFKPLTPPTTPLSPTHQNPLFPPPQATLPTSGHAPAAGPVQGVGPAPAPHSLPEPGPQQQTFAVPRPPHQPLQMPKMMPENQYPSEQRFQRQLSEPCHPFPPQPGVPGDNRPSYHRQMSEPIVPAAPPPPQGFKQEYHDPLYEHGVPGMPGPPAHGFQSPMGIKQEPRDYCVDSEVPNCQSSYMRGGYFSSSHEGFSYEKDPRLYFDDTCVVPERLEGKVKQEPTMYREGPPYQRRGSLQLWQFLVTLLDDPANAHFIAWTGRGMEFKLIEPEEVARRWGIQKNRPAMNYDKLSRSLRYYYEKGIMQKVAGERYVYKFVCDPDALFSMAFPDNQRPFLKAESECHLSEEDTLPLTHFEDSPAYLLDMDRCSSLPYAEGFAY
# Procedure, shortened: as §1
# HSF1 = HSF1 (Homo sapiens, UniProt Q00613 1-529); conditions: protein: recombinant; tags: N-terminal GST; chain copies: 3; dsDNA, one strand shown
# HSF1, sequence (Q00613 whole entry): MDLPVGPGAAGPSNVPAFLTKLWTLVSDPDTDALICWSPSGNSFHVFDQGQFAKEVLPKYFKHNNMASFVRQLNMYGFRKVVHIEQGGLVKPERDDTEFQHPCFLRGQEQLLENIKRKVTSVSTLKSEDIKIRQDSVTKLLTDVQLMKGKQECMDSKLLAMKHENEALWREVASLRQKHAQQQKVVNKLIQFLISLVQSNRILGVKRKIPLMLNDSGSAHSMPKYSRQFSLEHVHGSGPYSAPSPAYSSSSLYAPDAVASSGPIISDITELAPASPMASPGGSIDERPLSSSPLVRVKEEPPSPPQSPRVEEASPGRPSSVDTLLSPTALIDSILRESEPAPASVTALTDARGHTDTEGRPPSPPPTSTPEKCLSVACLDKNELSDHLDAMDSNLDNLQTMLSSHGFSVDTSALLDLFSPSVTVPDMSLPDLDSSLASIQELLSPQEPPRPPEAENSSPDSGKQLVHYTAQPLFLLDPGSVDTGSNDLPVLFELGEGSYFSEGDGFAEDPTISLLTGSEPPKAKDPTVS
# Procedure, shortened: as §1
# ELF4 = ELF4 (Homo sapiens, UniProt Q99607 1-663); conditions: protein: recombinant; tags: N-terminal GST; dsDNA, one strand shown
# ELF4, sequence (Q99607 whole entry): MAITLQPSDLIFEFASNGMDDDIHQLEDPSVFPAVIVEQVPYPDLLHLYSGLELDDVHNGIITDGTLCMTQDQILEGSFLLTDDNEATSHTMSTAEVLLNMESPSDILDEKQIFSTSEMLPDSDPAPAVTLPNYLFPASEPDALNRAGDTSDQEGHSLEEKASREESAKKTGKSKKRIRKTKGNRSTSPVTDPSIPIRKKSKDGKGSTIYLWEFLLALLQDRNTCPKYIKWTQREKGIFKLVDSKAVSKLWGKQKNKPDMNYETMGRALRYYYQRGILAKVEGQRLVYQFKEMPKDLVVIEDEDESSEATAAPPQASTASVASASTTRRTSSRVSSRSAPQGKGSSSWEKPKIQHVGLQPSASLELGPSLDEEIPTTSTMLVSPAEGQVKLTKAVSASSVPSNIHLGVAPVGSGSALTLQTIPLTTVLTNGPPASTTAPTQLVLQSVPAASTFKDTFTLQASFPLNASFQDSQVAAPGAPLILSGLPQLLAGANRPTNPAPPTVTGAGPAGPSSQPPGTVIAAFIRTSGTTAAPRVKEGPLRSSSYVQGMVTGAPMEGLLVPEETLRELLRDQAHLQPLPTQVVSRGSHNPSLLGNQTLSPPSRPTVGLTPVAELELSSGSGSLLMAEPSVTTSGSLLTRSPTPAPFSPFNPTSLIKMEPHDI
# Procedure, shortened: as §1
# ELK4 = molecular target: T8, ELK4 (Homo sapiens, UniProt P28324-2 1-405); conditions: protein: recombinant; tags: N-terminal GST; dsDNA, one strand shown
# T8 sequence: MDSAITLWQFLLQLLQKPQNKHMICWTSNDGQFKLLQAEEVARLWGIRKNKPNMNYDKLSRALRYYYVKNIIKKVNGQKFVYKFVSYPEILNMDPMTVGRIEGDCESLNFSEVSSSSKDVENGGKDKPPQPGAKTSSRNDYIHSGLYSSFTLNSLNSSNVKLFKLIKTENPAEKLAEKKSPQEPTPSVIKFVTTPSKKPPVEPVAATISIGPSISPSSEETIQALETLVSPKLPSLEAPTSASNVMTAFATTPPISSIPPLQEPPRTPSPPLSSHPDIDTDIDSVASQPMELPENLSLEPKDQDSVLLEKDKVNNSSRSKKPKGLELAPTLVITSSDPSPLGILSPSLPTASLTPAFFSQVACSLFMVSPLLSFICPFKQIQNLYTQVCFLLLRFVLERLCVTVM
# Procedure, shortened: as §1
# CRX = CRX (Homo sapiens, UniProt O43186 1-299); conditions: protein: recombinant; tags: N-terminal GST; dsDNA, one strand shown
# CRX, sequence (O43186 whole entry): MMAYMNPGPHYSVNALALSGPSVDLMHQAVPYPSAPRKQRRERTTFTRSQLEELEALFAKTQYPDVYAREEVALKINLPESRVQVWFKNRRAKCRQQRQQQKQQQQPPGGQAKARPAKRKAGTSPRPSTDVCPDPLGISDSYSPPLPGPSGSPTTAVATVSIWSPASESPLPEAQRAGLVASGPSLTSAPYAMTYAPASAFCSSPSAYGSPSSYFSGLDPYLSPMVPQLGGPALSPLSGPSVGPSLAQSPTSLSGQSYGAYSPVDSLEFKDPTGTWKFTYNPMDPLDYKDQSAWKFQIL
# Procedure, shortened: as §1
# ETV1 = ETV1 (Homo sapiens, UniProt P50549 1-477); conditions: protein: recombinant; tags: N-terminal GST; dsDNA, one strand shown
# ETV1, sequence (P50549 whole entry): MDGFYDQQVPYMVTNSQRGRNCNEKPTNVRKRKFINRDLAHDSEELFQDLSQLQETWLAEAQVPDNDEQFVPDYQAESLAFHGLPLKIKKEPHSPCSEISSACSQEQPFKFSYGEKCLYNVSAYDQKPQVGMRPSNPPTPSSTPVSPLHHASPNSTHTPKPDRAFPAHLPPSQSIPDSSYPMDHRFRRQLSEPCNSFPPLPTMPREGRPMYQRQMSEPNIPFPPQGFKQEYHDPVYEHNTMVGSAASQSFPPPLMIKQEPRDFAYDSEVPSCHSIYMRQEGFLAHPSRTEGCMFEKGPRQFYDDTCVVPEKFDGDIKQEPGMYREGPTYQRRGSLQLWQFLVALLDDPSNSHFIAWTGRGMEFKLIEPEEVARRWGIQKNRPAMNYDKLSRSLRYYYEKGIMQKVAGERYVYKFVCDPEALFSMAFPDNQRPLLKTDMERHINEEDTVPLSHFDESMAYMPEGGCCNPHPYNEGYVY
# Procedure, shortened: as §1
# SPIB = SPIB (Homo sapiens, UniProt Q01892 1-262); conditions: protein: recombinant; tags: N-terminal GST; dsDNA, one strand shown
# SPIB, sequence (Q01892 whole entry): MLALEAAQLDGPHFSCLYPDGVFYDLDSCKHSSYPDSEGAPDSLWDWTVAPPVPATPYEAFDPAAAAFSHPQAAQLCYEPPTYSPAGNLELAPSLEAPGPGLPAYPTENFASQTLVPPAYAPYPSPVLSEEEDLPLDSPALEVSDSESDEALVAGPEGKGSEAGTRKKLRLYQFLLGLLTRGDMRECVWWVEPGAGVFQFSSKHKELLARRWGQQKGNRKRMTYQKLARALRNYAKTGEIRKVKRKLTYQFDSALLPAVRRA
# Procedure, shortened: as §1
# ELF3 = molecular target: T9, ELF3 (Homo sapiens, UniProt P78545 1-371); conditions: protein: recombinant; tags: N-terminal GST; dsDNA, one strand shown
# T9 sequence: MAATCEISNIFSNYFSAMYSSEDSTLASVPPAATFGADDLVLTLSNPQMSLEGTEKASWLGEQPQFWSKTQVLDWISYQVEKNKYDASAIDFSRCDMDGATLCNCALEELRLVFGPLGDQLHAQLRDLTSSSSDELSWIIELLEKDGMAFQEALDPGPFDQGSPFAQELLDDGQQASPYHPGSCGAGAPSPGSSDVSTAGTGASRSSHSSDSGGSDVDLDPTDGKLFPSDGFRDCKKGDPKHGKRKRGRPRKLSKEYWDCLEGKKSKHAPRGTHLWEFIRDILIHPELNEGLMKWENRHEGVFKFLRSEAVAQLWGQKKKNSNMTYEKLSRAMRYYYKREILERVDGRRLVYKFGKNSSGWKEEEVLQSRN
# Procedure, shortened: as §1
sequence,measurement,setting,value
ATCGCA,binding signal,FLI1,"1.07 fold enrichment (6-mer frequency, TF over GST control)"
same,binding signal,ELK1,"1.07 fold enrichment (6-mer frequency, TF over GST control)"
same,binding signal,GABPA,"1.1 fold enrichment (6-mer frequency, TF over GST control)"
same,binding signal,ERG,"1.03 fold enrichment (6-mer frequency, TF over GST control)"
same,binding signal,ELF1,"1.08 fold enrichment (6-mer frequency, TF over GST control)"
same,binding signal,EHF,"1.02 fold enrichment (6-mer frequency, TF over GST control)"
same,binding signal,ELK3,"1.06 fold enrichment (6-mer frequency, TF over GST control)"
same,binding signal,FEV,"1.01 fold enrichment (6-mer frequency, TF over GST control)"
same,binding signal,ETV5,"1 fold enrichment (6-mer frequency, TF over GST control)"
same,binding signal,HSF1,"1.03 fold enrichment (6-mer frequency, TF over GST control)"
same,binding signal,ELF4,"1.12 fold enrichment (6-mer frequency, TF over GST control)"
same,binding signal,ELK4,"1.06 fold enrichment (6-mer frequency, TF over GST control)"
same,binding signal,CRX,"1.17 fold enrichment (6-mer frequency, TF over GST control)"
same,binding signal,ETV1,"1.06 fold enrichment (6-mer frequency, TF over GST control)"
CATAAA,binding signal,FLI1,"1 fold enrichment (6-mer frequency, TF over GST control)"
same,binding signal,SPIB,"1.01 fold enrichment (6-mer frequency, TF over GST control)"
same,binding signal,FEV,"1 fold enrichment (6-mer frequency, TF over GST control)"
same,binding signal,ETV5,"1.03 fold enrichment (6-mer frequency, TF over GST control)"
same,binding signal,HSF1,"1.07 fold enrichment (6-mer frequency, TF over GST control)"
same,binding signal,ELF4,"1.06 fold enrichment (6-mer frequency, TF over GST control)"
same,binding signal,ELF3,"1.08 fold enrichment (6-mer frequency, TF over GST control)"
same,binding signal,CRX,"1.11 fold enrichment (6-mer frequency, TF over GST control)"
same,binding signal,ETV1,"1.03 fold enrichment (6-mer frequency, TF over GST control)"
